AmpC inh detg – inhibitors of E. coli AmpC beta-lactamase with detergent | AmpC hydrolysis of nitrocefin, absorbance 480 nm, 0.01% Triton | Potency, µM (top dose mostly 114 µM), without a hit: at the top dose activity change, negative = inhibition, hits mostly inhibitors | actives 0.041% (n = 370,000);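 further: 0% = no-compound wells and -100% = no-enzyme wells; nearly all actives have a fitted effect of over 25% in size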
Target sequence (P00811 whole entry, looked up): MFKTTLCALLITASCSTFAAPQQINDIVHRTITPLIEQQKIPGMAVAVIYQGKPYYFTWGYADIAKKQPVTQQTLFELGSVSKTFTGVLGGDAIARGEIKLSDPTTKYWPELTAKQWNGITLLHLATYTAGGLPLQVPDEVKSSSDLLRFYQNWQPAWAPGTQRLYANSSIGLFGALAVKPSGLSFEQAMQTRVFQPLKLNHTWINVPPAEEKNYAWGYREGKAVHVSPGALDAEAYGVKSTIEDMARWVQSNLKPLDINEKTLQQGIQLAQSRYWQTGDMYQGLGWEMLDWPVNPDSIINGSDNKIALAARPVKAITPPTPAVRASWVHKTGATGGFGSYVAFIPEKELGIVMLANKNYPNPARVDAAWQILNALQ
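AmpC (5.3 nM in the dispensed reagent) in 20 mM phosphate pH 7.0 with 0.01% (detergent screen) or 0.0001% Triton X-100 was preincubated with compounds for 15 min at room temperature. Nitrocefin was then added from an 800 uM solution, and hydrolysis was followed at 480 nm.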
AmpC inh no detg – blocks E. coli AmpC beta-lactamase in detergent-free assay | AmpC nitrocefin hydrolysis, absorbance 480 nm, 0.0001% Triton | AID 485341 | actives 0.52% (n = 330,000) | P00811 | Potency, µM (top dose mostly 57.1 µM), without a hit: at the top dose activity change, negative = inhibition, most hits filed as inhibitors;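 further: plate controls were no compound for no effect and no enzyme for full effect; nearly all actives have a fitted effect of over 20% in size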
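AmpC (5.3 nM in the dispensed reagent) in 20 mM phosphate pH 7.0 with 0.01% (detergent screen) or 0.0001% Triton X-100 was preincubated with compounds for 15 min at room temperature. Nitrocefin was then added from an 800 uM solution, and hydrolysis was followed at 480 nm.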
Sm TGR inh – S. mansoni TGR enzyme inhibition | Q962Y6 | AID 485364 | actives 3% (n = 360,000) | purified TGR, DTNB reduction, TNB absorbance 405 nm | Potency, µM (highest dose often 114 µM), for the others: at the top dose activity change, negative = inhibition, hits mostly inhibitors; further: nearly all actives have a fitted effect of over 60% in size
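Kinetic colorimetric format: TGR-catalysed, NADPH-driven DTNB reduction monitored via TNB absorbance. Enzyme dispensed at 20 nM; compound exposure 15 min at room temperature before reaction start.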
An asterisk follows results filed as active; ? = inconclusive; · = not tested or not shown; [ ] = remark or other dose. A selection: hits, their analogues and other compounds. The true share with any hit is near 3.3%. The call rests on the fitted dose curve; in most records, active means well fitted curve in the direction sought with a large enough effect; inconclusive means small, poorly fitted or top-dose-only effect, or another doubt; inactive means no such curve, though single readings can be large; an effect the other way counts as inactive or inconclusive. Unless noted, on the % scale 0 is the no-effect control and ±100 the full control effect; potency means the concentration at half of the fitted maximal effect.

SMILES | AmpC inh detg | AmpC inh no detg | Sm TGR inh
CC(C)CC(=O)Nc1nnc(S(=O)(=O)N(C)Cc2ccco2)s1 | 0% | -31% | 8.9µM*
Cc1ccc(/C=C2\CC(C)CC3=C2NC(=S)NC3c2ccc(C)cc2)cc1 (configuration not stated) | 5% | -37% | 16µM*
CC(C)c1ccc(NC(=O)CCS(=O)(=O)c2ccc3c(c2)CC(=O)N3C)cc1 | 2% | · | 5%
COc1ccccc1CC1CC(=O)N(c2cccc(Cl)c2C)C1=O (configuration not stated) | ? | -4% | 0%
COc1ccccc1NS(=O)(=O)c1cc(NC(=O)c2ccc(=O)[nH]c2)ccc1N1CCOCC1 | 1% | 14µM* | -1%
CCC1Sc2ccc(S(=O)(=O)CCC(=O)Nc3ccc(NC(C)=O)cc3)cc2NC1=O (configuration not stated) | 1% | -19% | -3%
CCOC(=O)C1=C(CCl)NC(=O)NC1c1ccc2c(c1)OCO2 (configuration not stated) | ? | -18% | 8.9µM*
Cc1cc(-n2c(C)cc(C(=O)CN3C(=O)C(=O)N(C)C3=O)c2C)no1 | · | -11% | ·
COC(=O)c1cccc(NC2CC(=O)N(c3ccc(OC)c(OC)c3)C2=O)c1 (configuration not stated) | -1% | -5% | 35µM*
CC(=O)N1CCOc2cc(S(=O)(=O)Nc3c(C)cccc3C(C)C)c(Cl)cc21 | 19% | 120% | 79µM*
Fc1ccc(NC(=S)Nc2ccccc2OC(F)F)cc1Cl | -3% | -24% | -32%
CC1CCCN(C(=O)/C(=C/c2ccco2)NC(=O)c2ccccc2)C1 (configuration not stated) | -9% | -17% | -27%
C=CCN(Cc1cn(C)nc1-c1cccc(Cl)c1)C1CCS(=O)(=O)C1 (configuration not stated) | -3% | 49% | 28µM*
COc1ccc(NS(=O)(=O)c2cccc(C(=O)NNC(=O)c3ccc(O)c(Cl)c3)c2)cc1 | 5% | -31% | -3%
N#Cc1ccc(N2C(=O)[C@@H]3C(C(=O)c4ccc5ccccc5n4)=NN[C@@H]3C2=O)cc1 | -9% | -52% | 50µM*
COc1ccc(NC2CCCN(C(=O)CCc3ccccc3F)C2)cc1 (configuration not stated) | ? | 40% | -14%
Cc1ccc(S(=O)(=O)N2CCCCC2)cc1C(=O)NCCC1=CCCCC1 | 0% | -2% | 5%
Cc1cccc(NC(=S)N=Nc2c(O)[nH]c3ccccc23)c1 | ? | 32µM* | -1%
Cc1nnsc1C(=O)Oc1ccccc1Cl | 22% | · | 45µM*
Cc1ccc(-c2nc(CS(=O)(=O)CC(=O)NC3CCCCCC3)c(C)o2)cc1 | -6% | 14% | 25µM*
O=C(C(=O)N1CCc2ccccc2C1)c1cn(CC(=O)N2CCCC2)c2ccccc12 | -7% | 124% | -9%
Cc1ccc(C(=O)NCC(=O)OCC(=O)NCC(F)(F)F)cc1 | -12% | -10% | 9%
O=C(CSc1nc(=O)[nH]c2c1CCC2)NCc1ccc(Cl)cc1 | 2% | · | 2%
CC(=O)N(CN1C(=O)c2ccccc2C1=O)c1cccc(C)c1 | -8% | -14% | 6%
CCn1c2ccc(OC)cc2c2nc3ccccc3nc21 | 3% | 202% | 1%
SMILES | AmpC inh detg | AmpC inh no detg | Sm TGR inh
COCCn1c(SCc2ccccc2Cl)nc2c1c(=O)[nH]c(=O)n2C | ? | 13% | -34%
COc1cccc(NC(=S)NCc2ccccc2)c1 | -14% | -52% | -25%
Cc1cc(=O)n(CCO)c(O)c1C#N | 2% | -19% | -35%
COc1ccc(N2C(=O)CC(N3CCN(C(=O)c4ccco4)CC3)C2=O)cc1 (configuration not stated) | -10% | -14% | ?
O=C(O)c1nccnc1C(=O)Nc1ccc(S(=O)(=O)N2CCOCC2)cc1 | -14% | -13% | 25µM*
Cc1cccc(NC(=O)CSc2nc3ccc(NC(=O)COc4ccc(Cl)cc4)cc3s2)c1 | -7% | · | -3%
CSc1nn(CCc2ccncc2)c(=S)s1 | -1% | -6% | 35µM*
Cc1nn(CC(=O)NCCc2ccc(Cl)cc2Cl)c(C)c1[N+](=O)[O-] | 9% | 1% | 0%
O=c1cc(-c2ccccc2Cl)oc2cc(O)cc(O)c12 | -12% | -24% | -3%
COc1ccc(C(=O)O)cc1NC(=S)NC(=O)CSc1ccc(Cl)cc1 | 1% | -50% | ?
COc1ccc(C(=O)N=c2sc3c(C)ccc(OC)c3n2C)cc1 | ? | 1.1µM* | -3%
CCN=C1SC(C(=O)Nc2ccc(OC)cc2)CC(=O)N1CC (configuration not stated) | -8% | 3% | -12%
CC(=O)Oc1ccccc1N(C(C)=O)S(=O)(=O)c1ccc2ccccc2c1 | -2% | 9% | -3%[57.1 µM]
O=C(C1=C[C@@H](C2CCCCC2)C[C@@H](OCCCCO)O1)N1CCOCC1 | -5% | 42% | 0%
O=C(C1CC(=O)N(c2ccccc2)C1)N1CCN(c2ccccc2)CC1 (configuration not stated) | -5% | 60% | -1%
O=C(NCc1ccco1)C1CC(=O)N(CCc2ccccc2)C1 (configuration not stated) | -9% | 3% | -32%
O=C1NC(=O)N(c2ccc(Cl)cc2)C(=O)/C1=C\c1ccc(Sc2nc3ccccc3[nH]2)o1 | -8% | 18µM* | 8.9µM*
COc1ccc(C2=CC(=O)N(Nc3ccccc3)C2=O)cc1 | ? | -29% | -14%
Cc1ccc(C2C=C(c3ccccc3OC(F)F)Nc3ncnn32)cc1 (configuration not stated) | 2% | 15% | ?
CN1CCN(C(c2cccnc2)c2ccc3cccnc3c2O)CC1 (configuration not stated) | 6% | 7% | 0.25µM*
COc1ccccc1OCCNC(=O)CN(c1cccc(C)c1)S(=O)(=O)c1ccccc1 | -1% | 83% | -4%
COCCNC(=O)/C(C#N)=C/c1cn(CC(=O)NCc2ccco2)c2ccccc12 | -5% | 9% | -20%
O=C(N/N=C/c1ccccc1Cl)c1cccc(F)c1 | ? | -37% | 12%
Cc1ccc(C(=O)N[C@@H](C)CN2C3=NC[C@H](Cc4ccccc4)N3C[C@H]2Cc2ccc(O)cc2)cc1Br | 1% | 51% | ?
COc1cc(-c2nc3cnccn3c2Nc2ccc(C(C)C)cc2)ccc1O | 0% | -21% | -9%
SMILES | AmpC inh detg | AmpC inh no detg | Sm TGR inh
CC(C)(C)OC(=O)C[C@@H]1C/C=C\C[C@@H](CC(=O)NCCO)C(=O)NCCOC1=O | · | 7% | ·
Cc1cccc(C(=O)NCC(c2ccc3c(c2)OCO3)N2CCOCC2)c1 (configuration not stated) | 2% | · | 25µM*
CC(NC(=O)C1CCN(S(=O)(=O)c2ccc(Br)s2)CC1)c1ccccc1 (configuration not stated) | -1% | -14% | -10%
N#Cc1cc(C(=O)c2cc(Cl)ccc2O)cn(-c2ccccc2)c1=O | -15% | -37% | -6%
Cc1ccsc1C(=O)N(C)C1CCS(=O)(=O)C1 (configuration not stated) | -5% | -6% | -8%
COc1ccccc1-c1cc(C(F)(F)F)nc(S(=O)(=O)CCCC(=O)N2CCCCC2C)n1 (configuration not stated) | -3% | 110% | 22µM*
CC(C)CN(C(=O)C1=NN(c2ccccc2)C(=O)CC1)c1c(N)n(Cc2ccccc2)c(=O)[nH]c1=O | 0% | -21% | -24%
CN(C)S(=O)(=O)c1cccc(NC(=S)NC(=O)c2ccco2)c1 | 0% | -7% | ?
COc1ccc(N/C(=C(/C(Cl)=C(Cl)Cl)[N+](=O)[O-])n2nnc3ccccc32)cc1 | -11% | -43% | ?
CCc1cccc(C)c1NC(=O)COC(=O)c1c2c(nc3ccccc13)/C(=C\c1cccs1)CCC2 | -4% | -49% | -8%
CC(=O)N1c2ccccc2C(CBr)=CC1(C)C | 4% | -11% | 13µM*
